This is a sample that favours compounds with a hit; in the whole collection about 19% have one here.
IL-1B inflam inh – blocks inflammasome-driven IL-1 beta release; activity change, % at 57.5 µM; THP-1 LPS/ATP IL-1B secretion, AlphaLISA, 16 h; stronger effect = lower value; hit rate 4.7% among 360,000; in the data active means activity change below about -50%; inconclusive means mostly about -30% to -49%
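Secreted IL-1B measured by AlphaLISA bead assay after 16 h compound exposure of THP-1 cells; compounds (final up to 57.5 uM) added 1 h before LPS (250 ng/mL) and ATP (1.25 mM) stimulation; lower signal means less secretion.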
DT40 TDP1 no CPT – qHTS for Inhibitors of human tyrosyl-DNA phosphodiesterase 1 (TDP1): qHTS in cells in absence of CPT | DT40 Tdp1-/- hTDP1 cells, no CPT, ATP luminescence, 48 h | Potency, µM (highest dose often 46.2 µM), for the others: top-dose activity change, negative = growth inhibition, hits mostly inhibitors | hit rate 15% among 420,000 | AID 686978, 2013; further: potency means the concentration at half of the fitted maximal effect; nearly all actives have a fitted effect of over 55% in size
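Growth of hTDP1-complemented DT40 Tdp1-knockout cells is measured by ATP luminescence after at least 48 hr compound exposure at 37 °C, with DMSO substituting for the 20 nM CPT used in the parallel screen.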
ELG1 repair inh – inhibitors of ELG1-dependent DNA repair in HEK293T cells | Potency, µM (titrated, usually from 46.1 µM), without a hit: top-dose activity change, negative = inhibition, hits mostly inhibitors | hit rate 2.3% among 330,000 | HEK293T ELG1-luciferase reporter, luminescence, 16 h; DNA damage induced by 5-fluorouridine; further: potency means the concentration at half of the fitted maximal effect; nearly all actives have a fitted effect of over 55% in size
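In this reporter screen, reduction of luminescence relative to DMSO vehicle indicated activity. Compounds and 5-fluorouridine were added together to 2,000 cells per well, incubated for 16 hr at 37 °C, then developed with ONE-Glo.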
DT40 TDP1 CPT – growth inhibition of DT40 Tdp1-/-;hTDP1 cells with camptothecin (screen for TDP1 inhibitors); chicken DT40 Tdp1-/-;hTDP1 cells + 20 nM CPT, ATP luminescence, 48 h; hit rate 12% among 420,000; Potency, µM (titrated, usually from 46.2 µM), for the others: at the highest dose activity change, negative = growth inhibition, usual class: inhibitors; further: potency means the concentration at half of the fitted maximal effect; nearly all actives have a fitted effect of over 55% in size
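Chicken DT40 Tdp1-/- cells complemented with human TDP1, 400 cells/well, exposed to compounds plus 20 nM camptothecin for at least 48 h at 37 C; viability read as ATP content by CellTiter-Glo luminescence.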
HT1080 IDH1KD tx – toxicity to HT-1080 IDH1 knockdown cells (counter line); HT-1080 IDH1 knockdown viability, ATP luminescence, 48 h; Potency, µM (highest dose often 46.1 µM), without a hit: at the highest dose activity, negative = toxicity, most hits filed as cytotoxic; hit rate 2% among 360,000;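 further: potency means the concentration at half of the fitted maximal effect; 0% = DMSO wells and -100% = cell-free medium wells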
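In this qHTS, HT-1080 cells depleted of IDH1 are exposed for 48 h at 37 °C to compound titrations. Toxicity is scored from CellTiter-Glo luminescence, with DMSO as full viability and medium alone as none.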
HT1080-NT tox – kills 2HG-producing HT-1080-NT fibrosarcoma cells; hit rate 1.6% among 360,000; AID 686970; HT-1080-NT fibrosarcoma viability, CellTiter-Glo ATP luminescence, 48 h; Potency, µM (doses to about 46.1 µM), for inactives: top-dose activity, negative = less viability, usual class: cytotoxic;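 further: NT is the 2HG producing partner of a matched IDH1 knockdown line; potency means the concentration at half of the fitted maximal effect; 0% = DMSO-treated cells and -100% = media-only wells without cells; nearly all actives have a fitted effect of over 55% in size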
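Compounds were tested in concentration-response format on HT-1080-NT cells for 48 hours at 37 degrees C. Cell viability came from CellTiter-Glo luminescence; curves were classified by r2, response magnitude and activity.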
* marks the source's active call; other numbers are inactive results; u = inconclusive; x = no result shown; [ ] = dose if it differs, or a comment. Unless noted, the call rests on the fitted dose curve; in most records, active means well fitted curve in the direction sought with a large enough effect; inconclusive means small, poorly fitted or top-dose-only effect, or another doubt; inactive means no such curve, though single readings can be large; an effect the other way counts as inactive or inconclusive. Unless noted, on the % scale 0 is the no-effect control and ±100 the full control effect.

SMILES | IL-1B inflam inh | DT40 TDP1 no CPT | ELG1 repair inh | DT40 TDP1 CPT | HT1080 IDH1KD tx | HT1080-NT tox
Cc1ccc(S(=O)(=O)c2[nH]c(-c3ccccc3)nc2SC(C)C(=O)O)cc1 (stereo unspecified) | x | u | x | 1% | x | x
Cc1ccc(S(=O)(=O)N2CCCc3ccccc32)cc1C | 0 | 9.2µM* | 12% | 12µM* | 3% | 21%
CCN(CC)CCn1c(SCC(=O)Nc2ccc(F)cc2)nc2c(sc3ccccc32)c1=O | x | x | -19% | x | x | x
CCC(C(=O)OC)n1cnc2c(nnn2-c2ccc(F)cc2)c1=O (stereo unspecified) | -4 | -3% | 7% | -4% | 4% | 2%
Brc1cccc(-c2nc3c4ccccc4ccn3c2Cc2ccsc2)c1 | -5 | u | x | 26µM* | -12% | -11%
CCCCOc1cc(C)nc(NCc2ccccc2)n1 | 20 | 16µM* | 0% | 4.1µM* | u | u
COc1ccccc1-c1ccc2c(c1)C(C)(Cc1ccc(Cl)cc1)C(=O)N2 (stereo unspecified) | 7 | 0% | x | 2% | 10% | 13%
Cn1cc(-c2coc3c(C(=O)NCc4cccs4)cccc23)cn1 | -9 | u | x | u | 2% | 8%
CCCCNC(=O)COC(=O)c1c2c(nc3ccccc13)/C(=C\c1cccs1)CC2 | -12 | u | x | u | -26% | -19%
Nc1ccc(O)c2c1C(=O)c1ccccc1C2=O | -57* | u | -20% | u | -28% | u
Oc1ccc(-c2cn3c(n2)SCC3)cc1 | -17 | -22% | u | -18% | -1% | -1%
CCOC(=O)c1cccc(NC(=O)C2CCCN(S(=O)(=O)c3c(C)nn(C)c3C)C2)c1 (stereo unspecified) | -8 | u | u | 21µM* | -5% | -6%
CC(C)(C)c1ccc(/C=N/NC(=S)Nc2cccnc2)cc1 | x | x | -28% | x | x | x
Cc1cnc(C(=O)N(c2ccc(N3CCOCC3)cc2)C2C(=O)Nc3ccccc3N=C2c2ccc(F)cc2)cn1 (stereo unspecified) | 13 | u | x | -7% | 8% | 6%
COc1cc(C(=O)N2c3ccccc3CCC2C)cc(OC)c1OC (stereo unspecified) | 7 | 9.2µM* | u | 18µM* | u | 5%
Cc1ccccc1OCc1nnc(SCc2cc(=O)c3cc(F)ccc3[nH]2)n1C | x | 12µM* | x | 13µM* | x | x
Cc1sc2ncn(CC(=O)NCc3ccco3)c(=O)c2c1-c1ccccc1 | 26 | -2% | -3% | 12% | -16% | -9%
Cc1cnc(C)c(-c2cc(F)cc3c2OC(CNC(=O)Cc2ccccc2C)C3)n1 (stereo unspecified) | x | u | x | 2%[9.04 µM] | x | x
CCCN(CCC)CCCNC(=O)c1ccc2c(Cl)c3c(nc2c1)CCC3 | -67* | 18µM* | 4% | u | 21µM* | u
CCN(c1ccccc1)S(=O)(=O)c1ccc(N)c(OC)c1 | 10 | -77% | u | u | u | u
CN(CC(=O)Nc1ccc(F)cc1)C(=O)c1cc(-c2cccs2)nn1-c1ccccc1 | -1 | 13µM* | u | u | -3% | -4%
CCCCN(CCCC)CCNC(=O)Cn1nc(CC)n2c(cc3sc(C)cc32)c1=O | x | 16µM* | x | 15µM* | x | x
COc1ccc(/C=C/c2c([N+](=O)[O-])c(=O)n(C)c(=O)n2C)cc1O | -83* | u | u | -29% | -11% | -3%
COCc1ccc(C(=O)N2CCCC(Nc3ccc(C(C)C)cc3)C2)s1 (stereo unspecified) | 0 | u | -9% | u | -17% | -1%
COC(=O)C1=C(N)Oc2cc(N(C)C)ccc2C1c1ccccc1OC (stereo unspecified) | -19 | 4.6µM* | 9% | 4.6µM* | 4.1µM* | u
SMILES | IL-1B inflam inh | DT40 TDP1 no CPT | ELG1 repair inh | DT40 TDP1 CPT | HT1080 IDH1KD tx | HT1080-NT tox
CCC(=O)N1CCCc2cc(S(=O)(=O)N3CCCc4ccccc43)ccc21 | 8 | 18µM* | -18% | 26µM* | u | -14%
Cc1nn(-c2ccccc2)c(-n2cccc2)c1C(=O)N1CCN(c2ccccc2)CC1 | x | 23µM* | x | u | x | x
CCOC(=O)c1nc(S(C)(=O)=O)ncc1Cl | -98* | 3.7µM* | u | 4.1µM* | 6.3µM* | 8.9µM*
Cc1ccc(CC(=O)NO)cc1 | x | -16% | x | u | 19% | -2%
COc1ccc(NC(=O)CCC(=O)c2ccc(Cl)cc2)cn1 | 3 | 9% | u | -13% | -8% | -3%
O=C(NCc1ccc(Cl)cc1)c1ccc(NC(=O)N2CC3CCCN3c3ccccc32)cc1 (stereo unspecified) | x | 18µM* | x | 16µM* | x | x
Cc1cc(C)cc(N(C(=O)c2cc3ccccc3oc2=O)C2C=CS(=O)(=O)C2)c1 (stereo unspecified) | -67* | u | -10% | u | -4% | -1%
CCCCN(C)C(=O)c1ccc2c(=O)n3nc(Nc4cc(C)ccc4C)sc3nc2c1 | x | 12µM* | x | 13µM* | x | x
O=C(NNc1ccccc1)c1sc2ccccc2c1Cl | x | u | x | u | u | -15%
CC1CCCCC12NC(=O)N(CC(=O)OCC(=O)N(C)C1CCCCC1)C2=O (stereo unspecified) | 4 | 3% | 4% | -1% | -3% | 1%

Bioassay records as filed in PubChem BioAssay.
